# FBW7 act: activators of human E3 ligase FBW7; Q969H0; AlphaScreen FBW7–phospho-cyclin E peptide binding, activator screen; normalized activity (activation), % at 26.1 µM; 0.13% of 650,000 active; in the data active means normalized activity above about 1.9%;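 further: purified mutant Fbw7 with reduced substrate affinity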
# Target sequence (Q969H0 whole entry, looked up): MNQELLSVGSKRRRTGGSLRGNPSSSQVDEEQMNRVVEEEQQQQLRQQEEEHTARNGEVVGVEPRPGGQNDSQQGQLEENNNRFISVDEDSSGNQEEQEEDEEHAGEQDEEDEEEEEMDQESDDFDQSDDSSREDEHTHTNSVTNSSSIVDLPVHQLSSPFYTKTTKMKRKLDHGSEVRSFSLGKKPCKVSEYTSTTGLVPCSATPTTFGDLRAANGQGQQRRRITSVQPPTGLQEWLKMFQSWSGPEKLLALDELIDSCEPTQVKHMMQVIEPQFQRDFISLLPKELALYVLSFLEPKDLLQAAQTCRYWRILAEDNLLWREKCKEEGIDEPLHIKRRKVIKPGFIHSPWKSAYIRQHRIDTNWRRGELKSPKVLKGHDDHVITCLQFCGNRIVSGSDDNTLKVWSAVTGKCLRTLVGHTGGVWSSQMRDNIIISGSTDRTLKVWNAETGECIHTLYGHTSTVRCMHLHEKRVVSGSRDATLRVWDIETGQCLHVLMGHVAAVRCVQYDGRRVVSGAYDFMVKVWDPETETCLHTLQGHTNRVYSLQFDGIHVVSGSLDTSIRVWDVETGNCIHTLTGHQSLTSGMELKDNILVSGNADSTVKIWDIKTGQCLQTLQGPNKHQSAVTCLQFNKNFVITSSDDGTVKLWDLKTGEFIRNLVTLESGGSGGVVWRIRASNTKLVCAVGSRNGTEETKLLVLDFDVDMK
# GPR151 activ: activators of human GPR151; PathHunter beta-arrestin GPR151 cells, luminescence; Q8TDV0; 1% of 650,000 active; activation, % at 11.2 µM; AID 1508602; in the data active means activation above about 4.9%;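 further: 0% = median of compound wells and 100% = cells with positive control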
# MITF primary: inhibitors of human MITF; AlphaScreen MITF homodimerization, bead proximity signal; inhibition, % at 2.6 µM; 0.91% of 650,000 active; AID 1259374; in the data active means inhibition above about 50%;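 further: 0% = vehicle wells with protein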
# TEAD-YAP inh: TEAD-YAP interaction inhibition; HEK-TIYL cells, TEAD-Gal4/YAP UAS-luciferase luminescence; inhibition, % at 9.12 µM; 1.4% of 640,000 active; AID 1259422; in the data active means inhibition above about 32%;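 further: 0% = median of test compound wells and 100% = reference inhibitor wells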
# Active calls of the source: *. Shown are actives, neighbours in structure and some others; about 3.5% of the full set was active somewhere.
SMILES,FBW7 act,GPR151 activ,MITF primary,TEAD-YAP inh
COc1cc(CN2CCN(c3ccc([N+](=O)[O-])cc3)CC2)ccc1O,-0.1,0.2,14.8,-5.7
Cn1c(COc2ccccc2)c(C#N)c2ccccc21,0.0,-1.4,0.0,-40.9
CCOCCCNC1CCN(c2nc(C)c3cc(C)ccc3n2)CC1,0.0,-0.2,-21.0,48.6*
OCC1CCN(C2CCCN(Cc3ccccc3C(F)(F)F)C2)CC1 (stereo unspecified),0.1,-1.8,-1.4,-4.3
C=CCOC(=O)C1=C(C)NC(=S)NC1c1ccc(C(=O)OC)cc1 (stereo unspecified),0.0,-1.1,1.2,36.2*
O=C(Nc1ccc(Br)cc1F)c1cnccn1,-0.3,0.8,3.6,-7.7
OCC1CCCN1c1nc(NCc2cccnc2)c2ncn(-c3ccccc3)c2n1 (stereo unspecified),0.1,2.1,-2.1,44.2*
Cc1ccccc1C(=O)NCCN1CCn2cc(OCc3ccccc3)c(=O)cc2C1=O,0.1,2.2,7.6,1.8
NC(=O)c1cnc(-c2ccc(N3CCOCC3)nc2)s1,-0.1,-7.6,5.9,63.4*
Cc1cc(C(=O)COC(=O)c2cccs2)c(C)n1Cc1cccs1,-0.1,-1.3,13.6,52.7*
Cc1ccc(C(C(=O)NC2CCCC2)N(C)C)cc1 (stereo unspecified),0.1,-0.7,15.9,10.2
CC(C)C(=O)N1CCN(c2ccc(NC(=O)COc3ccccc3[N+](=O)[O-])cc2)CC1,0.2,-0.4,9.0,50.4*
NS(=O)(=O)c1ccc(N/N=C/c2ccc(OCc3ccccc3)cc2)c([N+](=O)[O-])c1,0.0,2.8,15.9,-6.4
C=C1C(c2ccc(C)cc2)=CCc2cc(C)cc(C)c21,-0.2,-4.9,10.8,54.4*
Cc1ccc(C2=Nn3c(nnc3-c3ccccc3)SC2)cc1,-0.2,-1.2,-2.6,59.7*
CCC(=O)/C=C/n1c(=S)oc2ccccc21,-0.2,1.0,-12.3,54.7*
COc1cc(C(=O)N/N=C(\C)c2ccco2)cc(OC)c1OC,0.8,-0.4,12.9,52.5*
Cc1ccc(C(C)(C)C)c(OCC(=O)Nc2nccs2)c1,0.0,-0.9,10.8,50.0*
CN=c1scc(-c2ccccc2F)n1/N=C/c1ccc2c(c1)OCO2,-0.2,-10.3,14.3,93.6*
CCSc1ccccc1C(=O)Nc1nc(-c2ccc3c(c2)OCCO3)cs1,0.0,2.2,1.0,-10.6
Cc1cc(C)c[n+](C(C)C(=O)c2ccc(-c3ccccc3)cc2)c1 (stereo unspecified),0.3,0.6,4.0,71.5*
NS(=O)(=O)c1ccc2c(c1)C1C=CCC1C(C(=O)O)N2 (stereo unspecified),0.3,-1.4,72.4*,5.2
COc1cc(Nc2cc(C)nc(Nc3cc(OC)c(OC)c(OC)c3)n2)cc(OC)c1OC,-0.2,0.2,-4.0,24.4
Cc1ccc(Cl)cc1NC(=O)c1ccc(Br)cc1,0.0,0.5,4.1,8.8
COc1ccc(Nc2ccc(N3C(=O)CCC3=O)cc2[N+](=O)[O-])cc1OC,-0.1,-0.6,5.9,3.9
SMILES,FBW7 act,GPR151 activ,MITF primary,TEAD-YAP inh
COc1ccc(-c2nc3ncnc(NCCOc4ccccc4)c3[nH]2)cn1,0.0,0.5,3.4,36.0*
Cc1nc2ncnn2c(NCc2ccc(F)cc2)c1C,1.1,4.8,17.1,45.4*
Nn1c2ccccc2n2cc(-c3ccc(Cl)cc3)nc12,1.0,-5.8,4.0,56.3*
O=C(NC1CC1)c1cc(-c2cccs2)nc2ccccc12,0.0,-0.5,-7.3,17.5
c1c2c(cc3sc(N4CCCC4)nc13)OCCO2,-0.1,-8.0,-0.7,71.5*
COCCOC(=O)c1[nH]c2c(c1C)C(=O)CC(c1ccccc1Cl)C2 (stereo unspecified),0.1,-0.5,3.0,39.9*
COCCNc1nccn2c(-c3ccoc3)cnc12,2.1*,-1.2,6.6,-4.1
CN(Cc1ccccc1)c1ccnc2c(-c3cccc(C(=O)O)c3)cnn12,-0.3,-4.4,-13.9,89.1*
COCCN=c1scc(-c2cccc3ccccc23)n1/N=C/c1ccc[nH]1,-0.3,1.8,9.6,42.7*
Cc1ccc(/C=N/NC(=O)COc2ccc(Cl)cc2[N+](=O)[O-])s1,-0.1,1.8,16.5,6.1
Cc1cccc(N2CCN(C(=O)C3C4CCC(O4)C3C(=O)O)CC2)c1C (stereo unspecified),-0.1,-0.2,4.2,-6.1
CCC/C=N/NC(=O)c1cccc(O)c1,-0.1,-1.9,9.4,33.9*
O=C(Nc1ccc2c(c1)OCCO2)c1ccccc1O,0.0,-5.9,11.6,56.5*
c1ccc(-n2cnc3c(NC4CC4)nc(Nc4ncccn4)nc32)cc1,0.1,-0.3,-7.4,23.3
CNC(=O)c1ccccc1Nc1cc(Nc2ccc3c(c2)CCC(=O)N3C)ncc1C(F)(F)F,0.2,-0.6,-2.0,77.8*
O=C(O)/C=C\C(=O)Nc1ccc(Br)cc1,-0.1,0.7,4.5,5.0
O=C(CSc1nnc2ccccn12)N1CCCc2ccccc21,0.1,0.9,8.5,-41.8
CCc1c(C)nc(SCC(=O)c2ccc(NC(C)=O)c(OC)c2)[nH]c1=O,-0.1,-0.4,7.8,1.6
NS(=O)(=O)c1ccc(CNc2ccc3ncc(-c4ccccc4F)n3n2)cc1,0.0,-0.1,16.7,33.8*
O=C1C=CC2=C3c4cc(O)c(O)cc4CC3(O)COC2=C1O (stereo unspecified),-0.3,-1.1,91.5*,-15.8
NCc1c(Cl)cccc1-n1ccnc1,-0.1,-2.7,-5.3,1.9
COc1cc2c(cnn2-c2cccc(C(=O)NCCN3CCOCC3)c2)cc1N,0.8,-0.1,18.2,0.9
O=C(Nc1ccc(Oc2cccnc2)cc1)C1CCN(Cc2cc3ccccc3o2)CC1,0.1,-1.4,11.6,43.8*
O=C(Oc1cccc2cccnc12)c1cc([N+](=O)[O-])ccc1Cl,-0.2,0.6,6.8,-4.0
Cc1cccc(Nc2cc(N3CCOCC3)c3noc4c3c2C(=O)c2ccccc2-4)c1,-0.1,-0.4,14.6,-1.3
SMILES,FBW7 act,GPR151 activ,MITF primary,TEAD-YAP inh
CC1=Nc2cc(C(=O)NCCCOC(C)C)ccc2Sc2ccccc21,0.2,1.1,-2.4,38.3*
O=c1c2cc(N3CCCCC3)ccc2nc(SCc2ccc([N+](=O)[O-])cc2)n1Cc1ccccc1,-0.2,-0.1,-5.7,-14.7
CC(=O)Nc1ccc(Nc2nc3ccccc3n3nnnc23)cc1,-0.1,0.0,4.6,37.7*
O=C(Nc1ccc(I)cc1)c1cc([N+](=O)[O-])ccc1Cl,0.0,-0.9,-18.4,38.2*
Nc1nc(-c2ccc(O)c(O)c2)cs1,-0.1,0.5,79.2*,2.6
CCOC(=O)c1[nH]c(C)c(C(=O)c2ccc(Cl)cc2)c1C,-0.1,2.0,12.7,40.2*
COc1ccc(C(=O)Nc2noc3ccccc23)c(OC)c1,-0.1,-9.8,-4.1,88.4*

# High-throughput results from PubChem.
